Growth data for 17 molecules are collected here from PubChem BioAssay (NCI).

Compounds without any hit were thinned out: in the full panel of roughly 83,000, 20% have a hit.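 Each cell line was grown in a 96-well plate and treated with one concentration of compound for 48 hours. Values below 10 were considered active.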 Values without a mark were called inactive. Active and inactive are the calls of the source.

Some test systems named below: NCI-H23 lung; NCI-H226 lung; NCI-H322M lung; HOP-62 NSCLC; HOP-92 NSCLC; NCI-H522 lung; A549/ATCC NSCLC; 786-0 renal; COLO 205 colon; NCI-H460 lung.
What all share (test): NCI-60 one-dose screen, 48 h (100 = growth as untreated, 0 = no growth, -100 = all killed)
Details in all cases: 10 µM unless noted

As to `Nc1cc(N)ncn1`, the growth is 95.1% in the assay with NCI-H23 lung; 93.9% in the assay on NCI-H226 lung; 103% with NCI-H322M lung; 112% in the assay on HOP-62 NSCLC; 96% with HOP-92 NSCLC; 104% in the assay on NCI-H522 lung. The growth in the assay on A549/ATCC NSCLC was 103%; with 786-0 renal, 104%; in the assay on COLO 205 colon it was 104%.
For the molecule `S=CN1CCCCC1`, the growth in the assay with NCI-H23 lung was 105%; with NCI-H226 lung, 98.1%; with NCI-H322M lung, 102%; in the assay on HOP-62 NSCLC, 108%; in the assay with HOP-92 NSCLC, 103%; in the assay with NCI-H522 lung, 109%. Also, the growth is 91.8% with A549/ATCC NSCLC, 102% in the assay with 786-0 renal and 121% with COLO 205 colon.
On to `O=C(c1cccc(C(=O)c2ccc3c4c(cccc24)C(=O)N(c2ccccc2)C3=O)c1)c1ccc2c3c(cccc13)C(=O)N(c1ccccc1)C2=O`, for which the growth in the assay with NCI-H23 lung was 82.6%; in the assay on NCI-H226 lung, 78.6%; with NCI-H322M lung it was 113%; in the assay on HOP-62 NSCLC, 101%; in the assay on HOP-92 NSCLC it was 85.5%; in the assay with NCI-H522 lung, 85%. Further, the growth with A549/ATCC NSCLC was 103%; in the assay with 786-0 renal, 106%; in the assay on COLO 205 colon it was 102%.
On to `CN1CCN(C(=S)S)CC1`, for which the growth was 104% in the assay on NCI-H23 lung; 109% with NCI-H226 lung; 129% with NCI-H322M lung; 108% in the assay with HOP-62 NSCLC; 104% in the assay on HOP-92 NSCLC; 94.5% in the assay on NCI-H522 lung. Moreover, the growth in the assay with A549/ATCC NSCLC was 94%; with 786-0 renal, 105%; with COLO 205 colon, 80.9%.
Consider `NCC(O)C(O)C(O)C(O)CO` (stereo not given), for which the growth in the assay with NCI-H23 lung is 98.2%; in the assay with NCI-H226 lung, 93.4%; in the assay with NCI-H322M lung it was 100%; with HOP-62 NSCLC, 91.4%; in the assay with HOP-92 NSCLC, 80.7%; with NCI-H522 lung it was 102%. Also, the growth is 78.4% in the assay on A549/ATCC NSCLC, 99.2% with 786-0 renal and 101% with COLO 205 colon.
`C=CCC(OC(C)=O)c1ccc(OC)c(OC)c1` (stereo not given): the growth in the assay on NCI-H23 lung was 109%; in the assay on NCI-H226 lung, 119%; in the assay on NCI-H322M lung, 105%; with HOP-62 NSCLC it was 110%; in the assay on HOP-92 NSCLC, 108%; with A549/ATCC NSCLC, 104%. Further, in the assay with 786-0 renal, the growth is 115%.
On to `c1ccc(Oc2c3ccccc3nc3ccccc23)cc1`, for which the growth with NCI-H23 lung is 8.18% (active); in the assay with NCI-H226 lung it was 47.9%; in the assay on NCI-H322M lung it was 56.3%; in the assay on HOP-62 NSCLC it was 16.1%; in the assay on HOP-92 NSCLC, 8.21% (active); in the assay on NCI-H522 lung, -27.4% (active). Moreover, the growth was 34.1% with A549/ATCC NSCLC, 1.82% (active) in the assay on 786-0 renal and -10.5% (active) in the assay with COLO 205 colon.
On to `CCN1CCCC(N2c3ccccc3Sc3ccccc32)C1` (stereo not given), for which the growth with NCI-H23 lung was 103%; in the assay with NCI-H226 lung, 113%; with NCI-H322M lung, 86%; with HOP-62 NSCLC it was 104%; in the assay on HOP-92 NSCLC it was 74%; with NCI-H522 lung, 94.9%. Also, the results for the growth with A549/ATCC NSCLC, in the assay on 786-0 renal and in the assay with COLO 205 colon were 103%, 87.7% and 96.6%, respectively.
In the case of `O=[N+]([O-])c1c(Cl)ncnc1Cl`, the growth is 111% in the assay on NCI-H23 lung; 100% in the assay with NCI-H226 lung; 125% with NCI-H322M lung; 104% in the assay with HOP-62 NSCLC; 85.7% in the assay on HOP-92 NSCLC; 97.3% in the assay on NCI-H522 lung. For the same molecule, the growth in the assay on A549/ATCC NSCLC is 92.8%; in the assay on 786-0 renal, 109%; in the assay with COLO 205 colon, 113%.
As to `CCC(=O)Oc1ccc2ccccc2c1`, the growth in the assay with NCI-H23 lung is 100%; in the assay on NCI-H226 lung, 90.2%; in the assay with NCI-H322M lung it was 103%; with HOP-62 NSCLC, 81%; with HOP-92 NSCLC, 86.1%; in the assay with NCI-H522 lung, 99.5%. For the same molecule, the growth in the assay on A549/ATCC NSCLC was 99.4%; in the assay on 786-0 renal, 96.9%; with COLO 205 colon, 102%.
With `CC(C)c1ccc(C(=O)OCCCl)cc1`, the growth was 94% in the assay with NCI-H23 lung; 106% in the assay on NCI-H226 lung; 82.2% with HOP-62 NSCLC; 105% in the assay on NCI-H460 lung; 163% in the assay on HOP-92 NSCLC; 97.2% with NCI-H522 lung. The growth with A549/ATCC NSCLC was 97.9%; in the assay on 786-0 renal it was 95.2%.
Turning to `ClCc1cccc2c(CCl)cccc12`, the growth in the assay on NCI-H23 lung is 61.5%; with NCI-H226 lung, 74.9%; in the assay on NCI-H322M lung it was -4.83% (active); in the assay on HOP-62 NSCLC it was 54.5%; in the assay on HOP-92 NSCLC, 89.4%; in the assay on NCI-H522 lung, 79.4%. Moreover, the figures for the growth with A549/ATCC NSCLC, in the assay with 786-0 renal and in the assay on COLO 205 colon were 57.7%, -74.3% (active) and 77.9%, respectively.
As to `C=CCC(O)C=C` (stereo not given), the growth in the assay with NCI-H23 lung was 101%; with NCI-H226 lung, 103%; in the assay with NCI-H322M lung, 91.7%; in the assay with HOP-62 NSCLC, 109%; in the assay with HOP-92 NSCLC, 109%; in the assay with NCI-H522 lung, 108%. The growth with A549/ATCC NSCLC was 99.4%; with 786-0 renal it was 97.5%; with COLO 205 colon it was 106%.
With `O=C(O)CCCCCNC(=O)OCc1ccccc1`, the growth is 102% with NCI-H23 lung; 105% with NCI-H226 lung; 95.1% in the assay with NCI-H322M lung; 101% in the assay with HOP-62 NSCLC; 92.3% in the assay with HOP-92 NSCLC; 107% in the assay with NCI-H522 lung. The figures for the growth with A549/ATCC NSCLC, in the assay on 786-0 renal and with COLO 205 colon were 100%, 102% and 99%, respectively.
Take `c1cc(CNCCNCc2ccncc2)ccn1`: the growth is 112% in the assay with NCI-H23 lung; 103% with NCI-H226 lung; 97% in the assay with NCI-H322M lung; 103% with HOP-62 NSCLC; 97.5% in the assay on HOP-92 NSCLC; 108% in the assay with NCI-H522 lung. For the same molecule, the growth in the assay on A549/ATCC NSCLC was 97.7%; with 786-0 renal it was 104%; with COLO 205 colon, 113%.
Regarding `C=CCN1CCCC1=O`, the growth in the assay on NCI-H23 lung was 106%; in the assay on NCI-H226 lung, 102%; in the assay on NCI-H322M lung, 89.3%; in the assay with HOP-62 NSCLC it was 106%; in the assay on HOP-92 NSCLC it was 99.6%; in the assay on NCI-H522 lung it was 101%. For the same molecule, the growth in the assay with A549/ATCC NSCLC is 112%; in the assay with 786-0 renal, 105%; with COLO 205 colon, 95.4%.
With `CCN(Cc1ccc(Cl)c(Cl)c1)c1ccc2nc(N)nc(N)c2c1C`, the growth with NCI-H23 lung is -76.6% (active); in the assay with NCI-H226 lung, -62.2% (active); in the assay with NCI-H322M lung it was -94.3% (active); in the assay with HOP-62 NSCLC, -74.2% (active); in the assay on HOP-92 NSCLC, -90.9% (active); with NCI-H522 lung, -64.7% (active). In addition, the figures for the growth in the assay with A549/ATCC NSCLC, in the assay with 786-0 renal and in the assay with COLO 205 colon were -55.9% (active), -89.5% (active) and -96.1% (active), respectively.
